The supplement of paper PMC13380429

Tested on: Vero E6 infected with SARS-CoV-2
Test: inhibition of SARS-CoV-2 cytopathic effect; higher = more antiviral protection, active = above 15
Details: 48 h

Measured: inhibition of SARS-CoV-2 cytopathic effect

C[C@]12C/C(=C/O)C(=O)C[C@@H]1CC[C@@H]1[C@@H]2CC[C@@]2(C)[C@H]1CC[C@]2(C)O [Oxymetholone]
inactive: 1 nM 0.88% | 8.33 nM 0.02% | 100 nM 1.73% | 833.33 nM 0.45% | 10000 nM 1.57%

CCOc1ccc(C[C@H]2NC(=O)CCSSC[C@@H](C(=O)N3CCC[C@H]3C(=O)N[C@@H](CCCN)C(=O)NCC(N)=O)NC(=O)[C@H](CC(N)=O)NC(=O)[C@H]([C@@H](C)O)NC(=O)[C@H]([C@@H](C)CC)NC2=O)cc1 [atosiban]
inactive: 1 nM 1.81% | 8.33 nM -1.47% | 100 nM -2.35% | 833.33 nM -0.16% | 10000 nM 0.37%

Cc1ccc2c(c1CCC(=O)O)CC[C@@H](NS(=O)(=O)c1ccc(Cl)cc1)C2 [terutroban]
inactive: 1 nM -4.39% | 8.33 nM -2.46% | 100 nM -5.1% | 833.33 nM -1.42% | 10000 nM 0.09%

Clc1ccc(C(Cn2ccnc2)OCc2ccc(Sc3ccccc3)cc2)c(Cl)c1 (stereo not given) [fenticonazole]
inactive: 1 nM -3.37% | 8.33 nM 3.19% | 100 nM 0.76% | 833.33 nM 0.19% | 10000 nM 2.21%

CC(C)Nc1cccnc1N1CCN(C(=O)c2cc3cc(NS(C)(=O)=O)ccc3[nH]2)CC1 [delavirdine]
inactive: 1 nM -1.49% | 8.33 nM -0.85% | 100 nM 1.56% | 833.33 nM 1.65% | 10000 nM 2.87%

O=P1(N(CCCl)CCCl)NCCCO1 (stereo not given) [cyclophosphamide]
inactive: 1 nM -3.03% | 8.33 nM 0.27% | 100 nM -0.35% | 833.33 nM -1.65% | 10000 nM 0.46%

CC(=O)Nc1ccc(C(=O)NC(C)(C)C)cc1
inactive: 1 nM -4.86% | 8.33 nM -3.67% | 100 nM -1.32% | 833.33 nM -3.41% | 10000 nM -0.2%

CSc1nc2ccc3nc(NC(=O)C(c4ccccc4)c4ccccc4)sc3c2s1
inactive: 1 nM 1.77% | 8.33 nM 1.67% | 100 nM 1.24% | 833.33 nM 1.38% | 10000 nM -1.25%

COc1cc2c(=O)c(-c3ccc(O)cc3)coc2cc1O [glycitein]
inactive: 1 nM 1.2% | 8.33 nM -0.34% | 100 nM -0.96% | 833.33 nM -2.13% | 10000 nM -1.58%

CC(C)(N)c1nc(-c2ccc(OC(F)(F)F)cc2)c[nH]1
inactive: 1 nM 0.82% | 8.33 nM 0.2% | 100 nM 2.45% | 833.33 nM 1.1% | 10000 nM -2.65%

CC(C)=CCC[C@](C)(O[C@@H]1O[C@H](CO)[C@@H](O)[C@H](O)[C@H]1O)[C@H]1CC[C@]2(C)[C@@H]1[C@H](O)C[C@@H]1[C@@]3(C)CC[C@H](O[C@@H]4O[C@H](CO)[C@@H](O)[C@H](O)[C@H]4O[C@@H]4O[C@H](CO)[C@@H](O)[C@H](O)[C@H]4O)C(C)(C)[C@@H]3CC[C@]12C [ginsenoside-RD]
inactive: 1 nM -2.36% | 8.33 nM -1% | 100 nM 2.51% | 833.33 nM 0.27% | 10000 nM 0.18%

CC(CC(C(N)=O)(c1ccccc1)c1ccccc1)N(C)C (stereo not given) [aminopentamide]
inactive: 1 nM -1.11% | 8.33 nM -1.56% | 100 nM -1.71% | 833.33 nM 0.24% | 10000 nM -0.57%

Cc1ccc(-c2ncc(Cl)cc2-c2ccc(S(C)(=O)=O)cc2)cn1 [etoricoxib]
inactive: 1 nM 2.49% | 8.33 nM 0.25% | 100 nM -0.65% | 833.33 nM -1.22% | 10000 nM -1.11%

O=C(NCc1ccc(Oc2ccccc2)cc1)c1nc(-c2cc(Br)c(O)c(Br)c2)no1
inactive: 1 nM -1.01% | 8.33 nM -0.54% | 100 nM 0% | 833.33 nM 0.07% | 10000 nM 0.36%

O=C1CCC2CCC(=O)N12 [rolziracetam]
inactive: 1 nM 0.67% | 8.33 nM 1.21% | 100 nM 1.49% | 833.33 nM -1.36% | 10000 nM -2.89%

COc1ccc(-c2ccc3ncc4c(c3c2)n(-c2ccc(N3CCNCC3)c(C(F)(F)F)c2)c(=O)n4C)cn1
inactive: 1 nM 0.99% | 8.33 nM 2.5% | 100 nM -0.69% | 833.33 nM -8.37% | 10000 nM -23.9%

CC(C)(C)C[C@@H]1N[C@@H](C(=O)N[C@H]2CC[C@H](O)CC2)[C@H](c2cccc(Cl)c2F)[C@]12C(=O)Nc1cc(Cl)ccc12
inactive: 1 nM -4.12% | 8.33 nM -2.43% | 100 nM -7.89% | 833.33 nM 2.65% | 10000 nM 2.37%

S=P(N1CC1)(N1CC1)N1CC1 [thiotepa]
inactive: 1 nM -0.94% | 8.33 nM 1.88% | 100 nM 0.45% | 833.33 nM -0.47% | 10000 nM 2.21%

CCNC(=O)c1noc(-c2cc(C(C)C)c(O)cc2O)c1-c1ccc(CN2CCOCC2)cc1
inactive: 1 nM 0.97% | 8.33 nM -0.58% | 100 nM -1.84% | 833.33 nM 0.4% | 10000 nM -4.07%
